From the supplement of paper PMC10849652
Of roughly 8,800 targets only a part is listed; those with a hit were picked by preference. About 0.5% of all pairs of compound and target were hits. Values without a mark were called inactive.

How the values were obtained:
Test in all cases: log2 fold change, soluble protein after heating vs DMSO (PISA); higher = thermal stabilisation; K562 lysate, 10 uM; active = over 0.2 and 3.5 SD of the protein, either way, in both replicates (recomputed)
[1] = compound: CN1CC[C@H](c2c(O)cc(O)c3c(=O)cc(-c4ccccc4Cl)oc23)[C@H](O)C1 [alvocidib]
Summary of the method: (§1)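 Pellets of K562 cells were dounce-homogenised in PBS pH 7.4 with 1 mM MgCl2, and the crude extract was held at 1 mg/mL protein for a 30 min treatment with 10 μM compound. Aliquots were heated for 3 min over 48°C-58°C and pooled before NP-40 was added to 0.5% at 4°C. The supernatant from 21,000xg for 90 min was quantified by TMTpro 16plex LC-MS/MS with channel sums equalised. Values are reported from duplicates as log-two fold change in thermal stability relative to solvent controls.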

[2] = compound: CN1CCc2c(c3ccccc3n2Cc2ccc(C(=O)NO)cc2)C1 [Tubastatin A]
Summary of the method: as §1

[3] = compound: CNC(=O)C1=CC=CC=C1NC2=NC(=NC=C2Cl)NC3=C(C=C(C=C3)N4CCOCC4)OC
Summary of the method: as §1

[4] = compound: CNC(=O)c1ccc(Nc2ncc(C(F)(F)F)c(NCc3nccnc3N(C)S(C)(=O)=O)n2)cc1 [defactinib]
Summary of the method: as §1

[5] = compound: CNc1nc(-c2ccc3c(N)n[nH]c3c2)cc(N2C[C@@H](C(=O)NC3CCCCC3)CC[C@H]2C)n1
Summary of the method: as §1

[6] = compound: COC(=O)N[C@@H](C)CNc1nccc(-c2cn(C(C)C)nc2-c2cc(Cl)cc(NS(C)(=O)=O)c2F)n1 [encorafenib]
Summary of the method: as §1

[7] = compound: COC(=O)[C@H](CCSC)NC(=O)C1=C(C=C(C=C1)NC[C@H](CS)N)C2=CC=CC=C2
Summary of the method: as §1

[8] = compound: COc1cc(Nc2ncc3c(n2)-c2ccc(Cl)cc2C(c2c(F)cccc2OC)=NC3)ccc1C(=O)O [alisertib]
Summary of the method: as §1

[9] = compound: COc1cc2nc(-c3cc(F)ccc3O)nc(N[C@@H]3CNC[C@H]3C(C)(C)O)c2cc1OC
Summary of the method: as §1

[10] = compound: COc1cc2ncnc(Nc3ccc(F)c(Cl)c3)c2cc1OCCCN1CCOCC1 [gefitinib]
Summary of the method: as §1

[11] = compound: CS(=O)(=O)CCNCc1ccc(-c2ccc3ncnc(Nc4ccc(OCc5cccc(F)c5)c(Cl)c4)c3c2)o1 [lapatinib]
Summary of the method: as §1

[12] = compound: C[C@@H](Oc1cc(-c2cnn(C3CCNCC3)c2)cnc1N)c1c(Cl)ccc(F)c1Cl [crizotinib]
Summary of the method: as §1

[13] = compound: C[C@H](C1=CC=C(C=C1)C(=O)NC2=C3C=CNC3=NC=C2)N
Summary of the method: as §1

[14] = compound: C[C@H](Nc1ncnc2nc[nH]c12)c1cc2cccc(Cl)c2c(=O)n1-c1ccccc1 [duvelisib]
Summary of the method: as §1

[15] = compound: Cc1cc(Nc2cc(CN3CCOCC3)c3nc(C)c(Cc4ccc(Cl)cc4F)n3n2)n[nH]1 [gandotinib]
Summary of the method: as §1

[16] = compound: Cc1cc(Nc2cc(N3CCN(C)CC3)nc(Sc3ccc(NC(=O)C4CC4)cc3)n2)n[nH]1 [tozasertib]
Summary of the method: as §1

[17] = compound: Cc1ccc(-n2nc(C(C)(C)C)cc2NC(=O)Nc2ccc(OCCN3CCOCC3)c3ccccc23)cc1 [doramapimod]
Summary of the method: as §1

[18] = compound: Cc1cccc(CC(=O)N2CCc3c2ccc(-c2cn(C)c4ncnc(N)c24)c3F)n1
Summary of the method: as §1

[19] = compound: CS(=O)(=O)N1CCN(Cc2cc3nc(-c4cccc5[nH]ncc45)nc(N4CCOCC4)c3s2)CC1 [pictilisib]
Summary of the method: as §1

[20] = compound: Cc1ccc(NC(=O)c2ccc(CN3CC[C@H](N(C)C)C3)c(C(F)(F)F)c2)cc1Nc1nccc(-c2cncnc2)n1 [bafetinib]
Summary of the method: as §1

UniProt O75970, sequence (O75970 whole entry, looked up): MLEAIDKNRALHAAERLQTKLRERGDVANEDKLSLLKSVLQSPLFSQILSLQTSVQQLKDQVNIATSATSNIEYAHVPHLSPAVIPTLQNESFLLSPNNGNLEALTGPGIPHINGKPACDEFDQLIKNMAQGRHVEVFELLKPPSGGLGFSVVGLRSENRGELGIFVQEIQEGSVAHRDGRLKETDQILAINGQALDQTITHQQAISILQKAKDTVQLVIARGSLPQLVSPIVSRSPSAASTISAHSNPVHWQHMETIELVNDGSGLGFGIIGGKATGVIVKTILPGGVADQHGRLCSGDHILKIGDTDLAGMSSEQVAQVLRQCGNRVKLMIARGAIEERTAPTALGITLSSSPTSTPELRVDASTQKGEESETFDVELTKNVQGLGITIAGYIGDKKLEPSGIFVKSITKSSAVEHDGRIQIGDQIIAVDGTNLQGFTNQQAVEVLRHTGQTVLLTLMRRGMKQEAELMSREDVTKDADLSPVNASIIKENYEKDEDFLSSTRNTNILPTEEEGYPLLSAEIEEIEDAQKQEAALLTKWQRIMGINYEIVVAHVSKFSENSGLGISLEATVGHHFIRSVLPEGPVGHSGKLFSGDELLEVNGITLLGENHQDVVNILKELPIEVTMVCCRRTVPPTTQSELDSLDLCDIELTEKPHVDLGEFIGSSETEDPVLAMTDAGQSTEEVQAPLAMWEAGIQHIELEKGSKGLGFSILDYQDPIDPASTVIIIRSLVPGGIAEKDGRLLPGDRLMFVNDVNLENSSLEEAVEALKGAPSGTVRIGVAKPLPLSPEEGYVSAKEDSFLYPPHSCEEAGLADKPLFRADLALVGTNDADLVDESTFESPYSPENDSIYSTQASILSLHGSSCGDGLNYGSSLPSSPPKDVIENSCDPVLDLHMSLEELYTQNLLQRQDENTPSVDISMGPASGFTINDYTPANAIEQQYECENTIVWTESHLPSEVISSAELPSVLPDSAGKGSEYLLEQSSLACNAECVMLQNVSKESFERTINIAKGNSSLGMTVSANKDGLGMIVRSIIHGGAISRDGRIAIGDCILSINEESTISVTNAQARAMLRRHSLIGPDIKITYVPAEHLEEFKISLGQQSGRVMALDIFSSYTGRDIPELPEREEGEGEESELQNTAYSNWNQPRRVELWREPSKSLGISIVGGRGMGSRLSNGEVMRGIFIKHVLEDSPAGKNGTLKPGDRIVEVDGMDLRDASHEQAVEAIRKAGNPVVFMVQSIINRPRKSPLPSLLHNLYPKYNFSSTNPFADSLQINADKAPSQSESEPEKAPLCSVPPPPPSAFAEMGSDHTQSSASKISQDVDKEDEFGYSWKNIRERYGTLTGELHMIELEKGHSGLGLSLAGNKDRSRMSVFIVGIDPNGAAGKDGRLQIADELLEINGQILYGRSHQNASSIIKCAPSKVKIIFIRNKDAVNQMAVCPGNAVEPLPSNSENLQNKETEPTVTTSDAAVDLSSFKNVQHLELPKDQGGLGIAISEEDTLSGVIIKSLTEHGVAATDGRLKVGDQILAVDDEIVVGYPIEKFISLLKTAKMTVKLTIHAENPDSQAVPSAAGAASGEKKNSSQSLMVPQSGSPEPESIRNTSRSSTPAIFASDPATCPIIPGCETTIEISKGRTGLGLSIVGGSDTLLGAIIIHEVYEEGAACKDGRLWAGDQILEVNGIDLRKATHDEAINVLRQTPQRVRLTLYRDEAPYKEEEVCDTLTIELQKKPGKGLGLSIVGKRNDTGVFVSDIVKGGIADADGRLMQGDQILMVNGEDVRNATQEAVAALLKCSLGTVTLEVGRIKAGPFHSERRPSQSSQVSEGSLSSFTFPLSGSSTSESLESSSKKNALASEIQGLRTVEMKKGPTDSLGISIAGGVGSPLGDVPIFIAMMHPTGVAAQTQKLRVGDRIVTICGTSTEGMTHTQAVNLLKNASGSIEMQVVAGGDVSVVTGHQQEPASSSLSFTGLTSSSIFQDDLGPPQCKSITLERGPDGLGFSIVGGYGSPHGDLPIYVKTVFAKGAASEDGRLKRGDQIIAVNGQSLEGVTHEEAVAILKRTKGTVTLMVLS
UniProt Q00987, sequence (Q00987 whole entry, looked up): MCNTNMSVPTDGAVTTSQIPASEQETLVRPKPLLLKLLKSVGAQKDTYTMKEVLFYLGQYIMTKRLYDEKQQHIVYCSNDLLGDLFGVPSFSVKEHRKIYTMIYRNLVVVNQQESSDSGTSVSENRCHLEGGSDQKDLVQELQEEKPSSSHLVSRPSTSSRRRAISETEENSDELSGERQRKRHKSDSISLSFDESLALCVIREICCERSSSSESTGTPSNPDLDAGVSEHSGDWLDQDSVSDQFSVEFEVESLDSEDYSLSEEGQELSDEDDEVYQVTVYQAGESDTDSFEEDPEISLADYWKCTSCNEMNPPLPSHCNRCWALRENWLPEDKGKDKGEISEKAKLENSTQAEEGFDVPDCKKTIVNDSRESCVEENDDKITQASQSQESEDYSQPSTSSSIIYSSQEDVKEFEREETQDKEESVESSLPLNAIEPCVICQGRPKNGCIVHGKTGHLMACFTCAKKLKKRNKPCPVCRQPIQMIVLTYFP
UniProt Q9Y4K4, sequence (Q9Y4K4 whole entry, looked up): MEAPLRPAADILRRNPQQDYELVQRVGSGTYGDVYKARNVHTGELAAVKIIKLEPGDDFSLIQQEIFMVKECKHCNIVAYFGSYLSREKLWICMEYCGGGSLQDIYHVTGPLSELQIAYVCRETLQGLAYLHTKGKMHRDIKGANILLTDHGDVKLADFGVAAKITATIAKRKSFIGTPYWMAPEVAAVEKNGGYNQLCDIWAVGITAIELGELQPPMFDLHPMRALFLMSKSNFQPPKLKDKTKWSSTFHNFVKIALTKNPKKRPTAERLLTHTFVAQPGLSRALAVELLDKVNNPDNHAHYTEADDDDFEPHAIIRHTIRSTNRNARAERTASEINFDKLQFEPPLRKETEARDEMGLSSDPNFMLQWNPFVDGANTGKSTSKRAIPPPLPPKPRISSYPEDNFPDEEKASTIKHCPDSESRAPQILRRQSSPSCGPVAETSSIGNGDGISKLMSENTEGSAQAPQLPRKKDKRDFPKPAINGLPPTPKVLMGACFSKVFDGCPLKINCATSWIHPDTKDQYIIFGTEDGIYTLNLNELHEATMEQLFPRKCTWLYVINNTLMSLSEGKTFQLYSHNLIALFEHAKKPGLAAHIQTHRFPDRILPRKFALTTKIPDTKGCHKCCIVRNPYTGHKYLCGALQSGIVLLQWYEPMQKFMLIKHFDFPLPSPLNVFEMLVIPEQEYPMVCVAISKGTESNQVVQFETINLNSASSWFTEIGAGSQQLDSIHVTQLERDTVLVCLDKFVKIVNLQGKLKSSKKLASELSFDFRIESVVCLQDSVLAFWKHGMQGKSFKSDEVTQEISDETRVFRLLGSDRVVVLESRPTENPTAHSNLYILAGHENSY
UniProt Q9Y2E5, sequence (Q9Y2E5 whole entry, looked up): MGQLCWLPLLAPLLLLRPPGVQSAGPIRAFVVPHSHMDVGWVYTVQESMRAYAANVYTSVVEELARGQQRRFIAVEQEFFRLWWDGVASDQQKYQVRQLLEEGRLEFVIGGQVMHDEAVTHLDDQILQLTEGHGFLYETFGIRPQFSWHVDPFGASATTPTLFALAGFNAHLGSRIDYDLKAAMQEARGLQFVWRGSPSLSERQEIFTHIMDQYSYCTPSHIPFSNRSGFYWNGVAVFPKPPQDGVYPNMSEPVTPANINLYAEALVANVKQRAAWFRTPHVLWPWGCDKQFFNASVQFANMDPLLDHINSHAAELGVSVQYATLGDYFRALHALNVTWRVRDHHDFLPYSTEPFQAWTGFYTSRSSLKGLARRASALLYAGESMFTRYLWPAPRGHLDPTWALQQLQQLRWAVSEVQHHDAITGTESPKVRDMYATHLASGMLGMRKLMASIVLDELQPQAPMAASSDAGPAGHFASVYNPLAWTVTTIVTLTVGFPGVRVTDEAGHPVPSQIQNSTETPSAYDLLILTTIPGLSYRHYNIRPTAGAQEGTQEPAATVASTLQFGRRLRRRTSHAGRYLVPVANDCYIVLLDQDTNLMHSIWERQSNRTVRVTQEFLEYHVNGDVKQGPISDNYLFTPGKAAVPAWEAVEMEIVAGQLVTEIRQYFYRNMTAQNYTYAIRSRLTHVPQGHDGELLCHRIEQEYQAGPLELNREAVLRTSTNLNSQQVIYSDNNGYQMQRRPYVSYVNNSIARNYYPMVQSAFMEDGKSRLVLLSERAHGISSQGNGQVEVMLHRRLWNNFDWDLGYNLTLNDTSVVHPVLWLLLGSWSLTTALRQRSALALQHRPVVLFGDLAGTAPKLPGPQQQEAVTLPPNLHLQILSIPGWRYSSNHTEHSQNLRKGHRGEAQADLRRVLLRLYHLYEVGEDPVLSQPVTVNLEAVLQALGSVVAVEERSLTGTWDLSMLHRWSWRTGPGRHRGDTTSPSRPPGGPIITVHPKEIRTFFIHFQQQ
UniProt Q16539, sequence (Q16539 whole entry, looked up): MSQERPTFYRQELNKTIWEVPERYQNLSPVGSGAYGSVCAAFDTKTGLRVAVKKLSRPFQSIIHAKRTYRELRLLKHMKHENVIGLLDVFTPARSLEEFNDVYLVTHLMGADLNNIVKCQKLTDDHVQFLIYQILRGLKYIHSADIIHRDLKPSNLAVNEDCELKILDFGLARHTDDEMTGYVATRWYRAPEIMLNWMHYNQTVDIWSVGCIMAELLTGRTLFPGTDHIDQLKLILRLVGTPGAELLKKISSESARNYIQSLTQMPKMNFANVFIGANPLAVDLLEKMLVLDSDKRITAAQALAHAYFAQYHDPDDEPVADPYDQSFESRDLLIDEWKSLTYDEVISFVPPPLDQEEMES
UniProt Q9BTT4, sequence (Q9BTT4 whole entry, looked up): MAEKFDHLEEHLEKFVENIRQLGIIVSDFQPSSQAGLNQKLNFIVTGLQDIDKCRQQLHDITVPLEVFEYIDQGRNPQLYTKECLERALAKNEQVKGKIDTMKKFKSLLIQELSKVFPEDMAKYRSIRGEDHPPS

Target	log2 fold change [1]	log2 fold change [2]	log2 fold change [3]	log2 fold change [4]	log2 fold change [5]	log2 fold change [6]	log2 fold change [7]	log2 fold change [8]	log2 fold change [9]	log2 fold change [10]	log2 fold change [11]	log2 fold change [12]	log2 fold change [13]	log2 fold change [14]	log2 fold change [15]	log2 fold change [16]	log2 fold change [17]	log2 fold change [18]	log2 fold change [19]	log2 fold change [20]
MPDZ (UniProt O75970)	0.028	0.117	0.236	0.053	0.099	-0.091	-0.032	-0.167	-0.114	0.228	0.046	0.127	0.099	-0.003	0.016	0.118	0.053	-0.066	–	–
MAP2K5 (UniProt Q13163)	0.067	-0.033	0.086	-0.026	0.329	0.149	-0.15	-0.016	0.054	0.155	0.038	-0.109	0.013	0.152	-0.089	–	-0.017	0.105	-0.021	-0.436
MANEA (UniProt Q5SRI9)	-0.078	-0.08	-0.016	0.062	-0.09	0.028	-0.07	–	0.041	–	-0.01	-0.023	-0.464 (active)	0.036	0.365 (active)	0.035	0.034	0.278	0.008	0.007
MOCS3 (UniProt O95396)	-0.213	-0.082	0.111	-0.161	-0.008	0.056	-0.094	0.031	–	-0.231	–	-0.127	-0.176	0.009	0.227	0.027	0.072	0.348	0.004	-0.054
MDM2 isoform 11 (UniProt Q00987)	-0.127	0.15	0.041	0.158	–	–	–	–	–	–	–	0.014	-0.004	–	0.044	–	0.009	-0.158	-0.003	0.054
MAST2 (UniProt Q6P0Q8)	-0.096	-0.06	0.219	-0.009	-0.009	0.114	0.078	–	-0.002	–	0.012	-0.004	-0.171	-0.065	-0.07	0.148	-0.034	-0.092	0.161	-0.289
MAPK14 isoform 2 (UniProt Q16539)	0.154	-0.121	0.299	0.01	-0.041	0.454	0.257	-0.065	-0.004	0.144	-0.008	-0.028	0.222	-0.026	-0.086	0.001	–	-0.122	-0.054	0.765
MED25 isoform 3 (UniProt Q71SY5)	0	0.056	-0.033	–	-0.022	-0.123	0.005	0.125	0.01	-0.029	0.018	-0.05	0.053	0.063	-0.095	-0.109	-0.042	-0.052	-0.05	-0.023
MAP3K4 (UniProt Q9Y6R4)	-0.027	-0.113	0.366 (active)	0.071	-0.018	-0.171	0.128	-0.028	-0.045	0.081	-0.02	0.033	0.064	-0.017	0.034	0.092	0.073	-0.041	0.009	-0.031
KRR1 (UniProt Q13601)	0.028	-0.033	-0.054	0.01	-0.005	0.092	0.023	0.032	0.046	-0.014	-0.039	-0.228	0.05	-0.037	-0.097	-0.038	0.127	0.002	0.03	-0.039
KIF21A isoform 5 (UniProt Q7Z4S6)	0.106	-0.066	0.022	0.007	0.008	-0.016	0.09	-0.033	-0.002	-0.012	-0.014	-0.021	0.157	-0.032	-0.077	0.005	0.019	-0.062	-0.018	-0.019
MARF1 (UniProt Q9Y4F3)	-0.024	-0.194	0.024	-0.157	-0.021	0.053	0.086	-0.056	–	0.02	–	-0.021	0.035	-0.002	-0.1	-0.032	-0.004	0.095	-0.212	-0.012
MED10 (UniProt Q9BTT4)	0.038	0.041	0.042	0.068	0.045	0.11	-0.185	0.082	-0.03	-0.045	0.107	0.016	-0.024	0.016	0.04	-0.057	0.014	0.055	0.232	0.187
MAP4K5 (UniProt Q9Y4K4)	0.045	-0.021	0.068	0.125	-0.006	0.009	-0.191	-0.027	0.189	0.086	-0.035	–	0.013	-0.021	0.055	0.152	-0.04	0.112	0.044	-0.046
KRI1 (UniProt Q8N9T8)	0.017	-0.113	0.016	0.019	-0.012	0.038	0.009	0.042	–	-0.106	–	-0.057	0.011	0.036	-0.022	0.014	0.023	0.045	-0.072	0.009
LRIF1 (UniProt Q5T3J3)	-0.018	0.075	-0.035	0.002	0.126	0.049	0.052	-0.03	0.234	-0.039	-0.094	0.019	-0.008	-0.133	0.006	0.039	0.026	-0.038	–	–
MAN2B2 (UniProt Q9Y2E5)	0.199	0.029	-0.006	–	0.059	-0.004	0.073	0.032	0.049	-0.017	0.01	0	0.595 (active)	-0.018	-0.38	0.003	-0.028	-0.546 (active)	0.021	-0.12
